Bioassay records: PubChem, National Center for Advancing Translational Sciences (NCATS)
DRV1 agonist: agonists of human resolvin D1 receptor DRV1 (GPR32). O75388. CHO-K1 GPR32 beta-arrestin PathHunter luminescence, 90 min; zero percent set by DMSO-only wells. activation, % at 76.9 µM. 48,000 compounds, 2.5% hits;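 active = activation of at least 60% and not above a set upper limit, about 1 call in 100 departs from these limits; inconclusive = activation of 40% to 60%, or above that upper limit; inactive = activation under 40%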
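CHO-K1 cells stably expressing ProLink-tagged GPR32 and Enzyme Activator-tagged beta-arrestin were seeded at 2,500 cells/well overnight, exposed to compounds for 90 min at 37 °C, then read by beta-Gal complementation chemiluminescence after 1 h detection reagent.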
B2AR arrestin ag: agonists recruiting beta-arrestin to human beta2-adrenergic receptor | HTLA Tango cells, beta-arrestin recruitment, luciferase luminescence, 18 h | Potency, µM (doses to about 46.1 µM), most hits filed as activators | 44,000 tested, under 10 active
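Tango cell line, 1% FBS DMEM; cpd titration up to 46 microM; 18 hr, 37 degrees C, 5% CO2. Luciferin/ATP substrate mix added, 15 min RT, luminescence. %Activity, CRC fitting, curve-class categorization.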
NTMT1 inhibitor: blocks human N-terminal methyltransferase 1 activity | Q9BV86 | Potency, µM (doses to about 114 µM), actives largely listed as inhibitors | NTMT1 MTase-Glo SAH luminescence, purified enzyme | 59,000 compounds, 2.5% hits | AID 1645870; note: nearly all actives have a fitted effect of over 65% in size
GALK inhibitor: GALK (human) enzyme inhibition | AID 1347072 | 44,000 tested, under 10 active | recombinant GALK, Kinase-Glo ATP luminescence, 1 h | Potency, µM (top dose mostly 57.5 µM), hits mostly inhibitors
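Compounds were pinned into ATP buffer, then GALK-galactose mix was added (final 5 nM enzyme, 35 uM ATP, 100 uM galactose, pH 8.0). After 1 h at room temperature, Kinase-Glo Plus was added and luminescence read.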
GALC G270D act: raises human GALC G270D mutant activity in cells. 145M-Twi-hGALC-G270D cells (Twitcher mouse brain line with human GALC G270D), HMU-beta-Gal fluorescence, 48 h. Potency, µM (titrated, usually from 57.5 µM), actives largely listed as activators. 45,000 compounds, 0.1% hits. AID 1159614; note: nearly all actives have a fitted effect of over 65% in size
Target sequence (P54803 whole entry G286D): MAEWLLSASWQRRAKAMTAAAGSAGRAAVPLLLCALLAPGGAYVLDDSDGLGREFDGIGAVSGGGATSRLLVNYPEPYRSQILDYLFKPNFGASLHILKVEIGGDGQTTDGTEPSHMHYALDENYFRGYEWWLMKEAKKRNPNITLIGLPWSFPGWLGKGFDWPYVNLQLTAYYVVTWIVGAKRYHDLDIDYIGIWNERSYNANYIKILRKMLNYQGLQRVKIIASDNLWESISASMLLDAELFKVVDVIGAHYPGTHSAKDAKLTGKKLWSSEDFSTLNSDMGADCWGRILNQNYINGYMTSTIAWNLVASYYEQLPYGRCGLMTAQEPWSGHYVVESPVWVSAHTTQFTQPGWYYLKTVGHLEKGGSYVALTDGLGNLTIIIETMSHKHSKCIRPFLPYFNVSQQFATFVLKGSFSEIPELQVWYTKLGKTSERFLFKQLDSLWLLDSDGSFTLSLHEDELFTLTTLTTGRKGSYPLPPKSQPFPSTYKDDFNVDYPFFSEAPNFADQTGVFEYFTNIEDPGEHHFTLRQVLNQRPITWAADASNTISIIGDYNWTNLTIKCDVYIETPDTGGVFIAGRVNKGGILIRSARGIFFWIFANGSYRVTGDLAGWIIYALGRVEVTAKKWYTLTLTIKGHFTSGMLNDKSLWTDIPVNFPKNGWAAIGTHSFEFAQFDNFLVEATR
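Fluorogenic HMU-b-Gal hydrolysis (0.1 mM final, pH 5.2 citrate-phosphate with 1 mg/mL sodium taurocholate; carbonate stop buffer) measures mutant GALC activity after compound treatment of live 145M-Twi Twitcher brain cells stably carrying human GALC-G270D, with wild-type GALC line alongside; activation sought.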
Large screens that a line does not name were inactive; ! = a repeat was not active. The list is not random: actives were taken first. Their share in the collection is about 3.6%. Unless noted, calls come from the whole dose curve; as a rule, active = well fitted curve in the direction sought with a large enough effect; inconclusive = small, poorly fitted or top-dose-only effect, or another doubt; inactive = no such curve, though single readings can be large; an effect the other way counts as inactive or inconclusive.

Oc1ccc(-c2ccccc2F)c2cccnc12	none (no result: DRV1 agonist, B2AR arrestin ag, GALK inhibitor, GALC G270D act)
CC(C)N(CCCNC(=O)Nc1ccc(C(C)(C)C)cc1)C[C@H]1O[C@@H](n2cc(Br)c3c(N)ncnc32)[C@H](O)[C@@H]1O	NTMT1 inhibitor 8.9µM (no result: DRV1 agonist, B2AR arrestin ag, GALK inhibitor, GALC G270D act)
CC(C)C[C@H](N)c1nnc(SCc2ccc(Cl)cc2Cl)o1	DRV1 agonist 77
N#Cc1c(-c2ccc(Cl)c([N+](=O)[O-])c2)no[n+]1[O-]	none (no result: DRV1 agonist, B2AR arrestin ag, GALK inhibitor, GALC G270D act)
Nc1nonc1-c1nc2cnccc2n1C1CC1	none (no result: DRV1 agonist, B2AR arrestin ag, GALK inhibitor, GALC G270D act)
COc1ccc(NCc2ccc(O)c3ncccc23)nc1	none (no result: DRV1 agonist, B2AR arrestin ag, GALK inhibitor, GALC G270D act)
CN(C)c1ccc(/C=C(\C#N)c2nc3ccccc3c(=O)[nH]2)cc1	NTMT1 inhibitor 35µM
Fc1ccc(-n2ncc3c(Nc4ccc5c(c4)OCCO5)ncnc32)cc1	DRV1 agonist 92
CCC(C=C[C@@H]1OC(=O)C=C[C@H]1C)=C[C@H](C)CC=CC(C)=C[C@@H](C)C(=O)[C@@H](C)[C@H](O)[C@@H](C)CC(C)=CC(=O)O	NTMT1 inhibitor 1µM (no result: DRV1 agonist, B2AR arrestin ag, GALK inhibitor, GALC G270D act)
Cc1ccccc1CNC(=O)c1ccc2[nH]c(C)c(C)c2c1	NTMT1 inhibitor 79µM
c1cncc(CNc2ncnc3ccc(-c4ccco4)cc23)c1	none (no result: DRV1 agonist, B2AR arrestin ag, GALK inhibitor, GALC G270D act)
Nc1c(C(=O)Nc2cccc(Cl)c2)sc2nc3c(cc12)CN(Cc1ccccc1)CC3	DRV1 agonist 61
CCCn1cnc2c(NCc3ccc(C)s3)nc(N[C@H](CC)CO)nc21	none (no result: DRV1 agonist, B2AR arrestin ag, GALK inhibitor, GALC G270D act)
Cc1ccc(-c2ccc(=O)n(CC(=O)NCCc3ccccc3)n2)cn1	none (no result: DRV1 agonist, B2AR arrestin ag, GALK inhibitor, GALC G270D act)
CC(=O)N1CCN(C(=O)COC(=O)c2ccc([S+](C)(=O)[O-])c([N+](=O)[O-])c2)CC1	none (no result: DRV1 agonist, B2AR arrestin ag, GALK inhibitor, GALC G270D act)
CC(=O)C1=C(c2ccc(Cl)c(Cl)c2)N(C(C)=O)n2cnnc2S1	NTMT1 inhibitor 56µM
CN(C)CCCNc1cc(N2CCN(C3CCCCC3)CC2)c2noc3c2c1C(=O)c1ccccc1-3	NTMT1 inhibitor 11.2µM
CCN1/C(=C/C=C/c2sc3ccccc3[n+]2CC)Sc2ccccc21	NTMT1 inhibitor 18µM (no result: B2AR arrestin ag, GALK inhibitor)
CCN(CC)C(=O)c1ccc2c(c1)N(Cc1ccc(C(F)(F)F)cc1)C(=O)c1ccccc1S2	DRV1 agonist 87
Cc1c(NC(=O)N2CCOCC2)ccc2c1c1ccccc1n2C(C)C	none (no result: DRV1 agonist, B2AR arrestin ag, GALK inhibitor, GALC G270D act)
CCCCN=C(N)N=C(N)N	none (no result: B2AR arrestin ag, NTMT1 inhibitor, GALK inhibitor)
COc1ccccc1NC(=O)CSc1nnc(NC(=O)Nc2ccc(C)cc2)s1	DRV1 agonist 78.0
CCOC(=O)c1ccc(N2C(=O)c3[nH]nc(-c4ccc(OC)cc4)c3C2c2ccccc2Cl)cc1 (stereo not given)	none
O=C(CCCc1ccc2cccnc2n1)NCc1cc(-c2ccc(F)c(C(F)(F)F)c2)no1	none (no result: DRV1 agonist, B2AR arrestin ag, GALK inhibitor, GALC G270D act)
CCC1CCc2nc3sc(C(=O)Nc4ccc(F)c(F)c4)c(N)c3cc2C1 (stereo not given)	NTMT1 inhibitor inconclusive
O=S(=O)(Cc1ccc(Cl)c(Cl)c1)Nc1nnc(-c2ccncc2)s1	none (no result: DRV1 agonist, B2AR arrestin ag, GALK inhibitor, GALC G270D act)
O=C(CN1C(=O)N/C(=C\c2cn(-c3cccc(C(=O)O)c3)cn2)C1=O)Nc1ccc(Cl)cc1	none (no result: DRV1 agonist, B2AR arrestin ag, GALK inhibitor, GALC G270D act)
Cc1ccc(OCCn2c(CCNC(=O)c3ccc(C(C)(C)C)cc3)nc3ccccc32)cc1	none (no result: DRV1 agonist, B2AR arrestin ag, GALK inhibitor, GALC G270D act)
O=C1Nc2ccccc2/C1=C/c1cc(Cl)c(O)c(Cl)c1	NTMT1 inhibitor 35µM! (no result: DRV1 agonist, B2AR arrestin ag, GALK inhibitor, GALC G270D act)
CN1CCCN(C(=O)c2cccc(-c3ccc(/C=C4/C(=O)Nc5ccc(Cl)cc54)o3)c2)CC1	NTMT1 inhibitor 11µM (no result: DRV1 agonist, B2AR arrestin ag, GALK inhibitor, GALC G270D act)
O=C1Nc2ccccc2/C1=C\c1ccc(O)cc1	none (no result: DRV1 agonist, B2AR arrestin ag, GALK inhibitor, GALC G270D act)
COc1ccccc1/C=C/C(=O)NCCc1nc2ccccc2n1CCOc1ccc(C)cc1	none (no result: DRV1 agonist, B2AR arrestin ag, GALK inhibitor, GALC G270D act)
Cc1ccc2[nH]c(=O)c3cc(C(=O)NCc4cccc(Cl)c4)sc3c2c1	NTMT1 inhibitor inconclusive
COc1ccc(CNC(=O)c2cc(-c3cncc(Cl)c3)cnc2-c2ccccn2)nc1OC	none (no result: DRV1 agonist, B2AR arrestin ag, GALK inhibitor, GALC G270D act)
COc1cccc(C2N=C(Nc3nc4ccccc4o3)NC3=C2C(=O)CCC3)c1 (stereo not given)	none (no result: DRV1 agonist, B2AR arrestin ag, GALK inhibitor, GALC G270D act)
O=c1c2oc3ccccc3c2n(Cc2ccccc2)c(=O)n1Cc1ccco1	NTMT1 inhibitor 89.1µM
Cc1ccc(-n2ncc3c(NC4CCCCCC4)ncnc32)cc1	none
